Test results reported in ChEMBL document CHEMBL3988442, “University of Dundee, Small-Polar-MMV Screening Library” (2021).
About 13,000 (27%) of roughly 48,000 compounds showed an effect of 50% or more. Some of the results follow.

These compounds were tested on Wolbachia pipientis (assay: Anti-Wolbachia Cell-Based Screen). Conditions: 5 µM.
Format: functional
Set-up: scale not given: in the data most compounds retested in dose-response had high values
`CCc1c(C(=O)NCC2CCS(=O)(=O)C2)cnn1-c1ccc(C)cc1` (stereo not given) was tested, and the “Percent Effect” value was 0.07541%.
`CN(C)c1ncccc1CNS(=O)(=O)c1c(F)cccc1F` was tested, and the “Percent Effect” value was 108%.
With `O=C(CSc1ccc2c(c1)OCCO2)NS(=O)(=O)c1cc(F)ccc1F` the “Percent Effect” value was -16.91%.
In the case of `O=C(NCc1cccs1)[C@H]1CC[C@@H]2[C@@H](CCN2Cc2ccoc2)O1.O=C(O)C(F)(F)F`, the “Percent Effect” value is reported as 94.68%.
With `N#CCCN(c1ccccc1)S(=O)(=O)CC1CCCCO1` (stereo not given) the “Percent Effect” value was -2.973%.
In the case of `Cc1ccc(S(N)(=O)=O)cc1C(=O)N1CCc2c(ncnc2N(C)C)C1`, the “Percent Effect” value is reported as -11.64%.
With `OC(COc1ccc2c(c1)OCO2)CN1CC(n2cccn2)C1` (stereo not given) the “Percent Effect” value was -5.514%.
In the case of `OC1(CNCCSc2ccccn2)CNCCOC1` (stereo not given), the “Percent Effect” value is reported as -26.11%.
With `O=C(c1cc[nH]n1)N1CCC(Nc2cccnn2)CC1` the “Percent Effect” value was 4.355%.
`O=C(O)CCn1ccc2c(nnc3c(-c4ccc(F)cc4)cnn32)c1=O` was tested, and the “Percent Effect” value was 102.5%.
`CC(C)NC(=O)NC[C@H]1OC[C@@H](NCc2ccccc2O)[C@@H]1O` was tested, and the “Percent Effect” value was 1.072%.
In the case of `CC(C)OCc1nn(C)c2c1CCN(Cc1ccco1)C2.O=C(O)C(F)(F)F`, the “Percent Effect” value is reported as -9.352%.
With `CCNC(=O)[C@@H]1C[C@H](NC(=O)Cc2ccsc2)CN1Cc1ccc(C)o1` the “Percent Effect” value was 8.656%.
For `Cc1cc(C)c(CNC(=O)N2CCC(N3CCCCC3)CC2)c(=O)[nH]1`, the “Percent Effect” value was -48.68%.
For `O=C(CCC1CCCCO1)NCc1cnn(-c2ccc(F)cc2F)c1` (stereo not given), the “Percent Effect” value was 2.583%.
In the case of `c1coc(CNc2nnc(Cc3ccsc3)o2)c1`, the “Percent Effect” value is reported as -2.731%.
`Cc1nn(CC(=O)O)c2nccc(-c3ccc(F)cc3)c12` was tested, and the “Percent Effect” value was 132.8%.
For `O=C(NC1COC2(CCN(Cc3cccs3)CC2)C1)c1ccccn1.O=C(O)C(F)(F)F` (stereo not given), the “Percent Effect” value was -12.32%.
`Cc1ccc2nc(CN3CCCCC3CCn3cccn3)cn2c1` (stereo not given) was tested, and the “Percent Effect” value was 89.18%.
With `CNS(=O)(=O)CCCN1CCCN(Cc2ccccc2)CC1C` (stereo not given) the “Percent Effect” value was -3.956%.
With `Cc1ccc(F)cc1S(=O)(=O)Nc1ccc2c(C(=O)O)c[nH]c2c1` the “Percent Effect” value was 88.84%.
`O=C1NCCN2CCN(Cc3ccc(Cl)c(Cl)c3)CC12` (stereo not given) was tested, and the “Percent Effect” value was -5.038%.
In the case of `Cc1nnc(CN(Cc2cccc(Br)c2)C2CC2)o1`, the “Percent Effect” value is reported as -10%.
With `Cc1cnn(CC(C)NCc2ccc(-n3cccn3)cc2)c1` (stereo not given) the “Percent Effect” value was 9.413%.
`Cc1noc(C)c1CCC(=O)Nc1ccn(C)n1` was tested, and the “Percent Effect” value was 102.9%.
In the case of `CC(CCNC(=O)N1CCC1)N(C)C(=O)OC(C)(C)C` (stereo not given), the “Percent Effect” value is reported as -2.382%.
`CCc1ncncc1C(=O)NC1CCc2nc(C)cn2C1` (stereo not given) was tested, and the “Percent Effect” value was 106.8%.
In the case of `CC(C)C1CN(S(=O)(=O)c2cccc(C#N)c2)CCS1` (stereo not given), the “Percent Effect” value is reported as -18.57%.
`CC(NC(=O)NCCCN(C)S(C)(=O)=O)c1ccncc1` (stereo not given) was tested, and the “Percent Effect” value was 10.56%.
With `CCC[C@]12CN3C[C@](CCC)(CN(C1)C3c1[nH]c(=O)[nH]c(=O)c1C)C2=O` (stereo not given in full) the “Percent Effect” value was 113.9%.
In the case of `O=C(N[C@@H]1CCN(C(=O)C2CCOCC2)C[C@H]1O)c1ccccn1`, the “Percent Effect” value is reported as 2.955%.
For `COc1ccc(N(C(=O)c2ccc(C)nc2)C(C)C)cc1F`, the “Percent Effect” value was -11.04%.
For `Cc1ncsc1C(=O)N1CC[C@@H]2[C@@H](CC1)OCCN2c1cccnc1`, the “Percent Effect” value was -15.36%.
For `CC(NC(=O)NC1CCN(Cc2ccccn2)CC1)c1ccco1` (stereo not given), the “Percent Effect” value was 5.238%.
For `O=C(c1coc(COc2ccccc2F)n1)N1CCCO1`, the “Percent Effect” value was 104.9%.
For `Cn1cc(-c2nc(C(=O)N3CCCC3Cn3cccn3)cs2)cn1` (stereo not given), the “Percent Effect” value was 119.5%.
In the case of `c1cn(CCNc2nc(NC3CC3)nc3c2CCNCC3)nn1`, the “Percent Effect” value is reported as -2.29%.
For `Cc1ccc(S(=O)(=O)NCc2cnn(C)c2)c(F)c1`, the “Percent Effect” value was 1.109%.
For `CC(C)N(C)S(=O)(=O)N1CCCC1CC(=O)c1cccs1` (stereo not given), the “Percent Effect” value was 9.795%.
`CN1C(=O)C(c2ccccc2)CC12CCN(CCOCCO)CC2` (stereo not given) was tested, and the “Percent Effect” value was 13.34%.
In the case of `COc1cc(CNC(=O)Nc2nncs2)ccc1O`, the “Percent Effect” value is reported as -8.608%.
With `Cc1nc(-c2ccoc2)n(CC(=O)NCC(C)C)c1C` the “Percent Effect” value was 121.2%.
In the case of `O=C(c1ccc2c(c1)COC2)N1CCC(Nc2cccnn2)CC1`, the “Percent Effect” value is reported as 2.056%.
In the case of `CC(=O)N1CCN(C(=O)c2snnc2C)[C@H]2CS(=O)(=O)C[C@H]21`, the “Percent Effect” value is reported as -13.7%.
In the case of `CCCNC(=O)CCc1ccnc2ccccc12`, the “Percent Effect” value is reported as -4.736%.
In the case of `Cc1csc(C(=O)N2CCCC(c3[nH]ncc3S(C)(=O)=O)C2)c1` (stereo not given), the “Percent Effect” value is reported as 97.17%.
`Fc1ccc(-n2cccn2)c(CN2CCCCC2CCn2ccnc2)c1` (stereo not given) was tested, and the “Percent Effect” value was 6.266%.
For `COCC1c2nnn(C)c2CCN1C(=O)Cc1ccccn1` (stereo not given), the “Percent Effect” value was 111.4%.
In the case of `CC(C)OCCOCc1cccc(NC(=O)NCc2cnn(C)c2)c1`, the “Percent Effect” value is reported as 2.629%.
With `Cc1nc(N2CCN(C(=O)C3CC3)CC2)c2c(n1)c(C)nn2C` the “Percent Effect” value was 1.518%.
